# From PubChem BioAssay
# aSyn UTR act: Activators via SNCA 5'UTR binding, MLPCN. activity score, % (tested at 7.5 µM), hits read low. alpha-synuclein 5'UTR reporter, activators screen. actives 7.1% (n = 300,000); in the data active means activity score below about -60%
# * marks the source's active call; other numbers are inactive results. Only a sample is shown.
SMILES,aSyn UTR act
Cc1ccc(/C(N)=N/OC(=O)C23CC4CC(CC(C4)C2)C3)cc1,-184.8*
Cn1c(SCc2ccccc2)nnc1-c1ccco1,-119.7*
Cc1ccc(C(=O)Nc2cccc(C(F)(F)F)c2)cc1Nc1ncnc2nc[nH]c12,77.9
Cc1ccc(C(=O)O/N=C(\N)c2ccccn2)c(C)c1,105.9
COC(=O)C(=Cc1ccccc1[N+](=O)[O-])C(=O)OC,-239.8*
Cc1nc(-c2cccc(N)c2)cs1,-63.2*
O=C(O)/C=C\C(=O)Nc1ccccc1C#Cc1ccccc1,-86.8*
CCOC(=O)C1=C(CSc2nc(-c3ccccc3)ccc2C#N)OC(N)=C(C#N)C1c1ccc(OC)cc1 (stereo not drawn),-184.0*
COc1ccc(-c2ccc(SCC(=O)c3cccs3)nn2)cc1,-94.5*
CC(C)Oc1ccc(C(=O)NC2CCCCC2)cc1,-91.2*
Cc1cc(/C(N)=N/OC(=O)c2cccc(Cl)c2)no1,-192.7*
O=C(Nc1cccc(Cl)c1)c1csc(-c2ccccc2)n1,-121.0*
O=C(Nc1ncc(Cl)cn1)c1cccs1,-68.8*
Cc1cccc(C(=O)Oc2ccc(/C=N/NC(=O)c3ccccc3O)cc2)c1,-134.8*
Cc1cc(C)c2cc(C#N)c(N3CCCN(C(=S)NCCCN(C)C)CC3)nc2c1,95.7
Cc1nccc(-c2cc(-c3ccc(Cl)cc3Cl)no2)n1,-135.1*
O=C(N/N=C/c1cccc([N+](=O)[O-])c1)c1ccc2c(c1)OCCO2,-125.9*
COc1ccc(/C(N)=N/OC(=O)c2ccc(C)c([N+](=O)[O-])c2)cc1,-165.4*
Cc1ccc(NC(=S)NCCc2ccccc2)nc1,-98.6*
O=C(Nc1ccccc1F)c1cc2nc(C(F)F)cc(C(F)F)n2n1,-71.5*
CCOC(=O)/C=C/COc1ccccc1[N+](=O)[O-],-69.8*
CCCc1cc(C(=O)Nc2cccc([N+](=O)[O-])c2)cs1,-105.2*
O=C(Nc1cccc(C(F)(F)F)c1)c1cnc2n(c1=O)CCS2,-107.9*
Cc1ccnc(NC(=S)NC(=O)c2ccco2)c1,-140.5*
CC(=O)Nc1ccc(C(=O)NCCc2ccccc2)cc1,-131.3*
SMILES,aSyn UTR act
O=[N+]([O-])c1cccc(/C=N/Nc2nccnc2Cl)c1,-147.5*
CCc1ccc(N2C(=O)Cc3c2nc(N)c(C#N)c3N)cc1,-159.9*
Cc1ccc(S(=O)(=O)Nc2ccccc2-c2ccccc2)cc1,54.0
CCOc1ccc(OCc2ccc(C(=O)NCc3ccncc3)o2)cc1,-67.1*
CCCCC(=O)N1CCN(c2nc3ccc(Cl)cc3s2)CC1,-148.1*
COc1cccc(NC(=O)Nc2ccc(C)c(Cl)c2)c1,-156.6*
c1ccc(-c2nc(-c3ccco3)cs2)nc1,-182.7*
N#Cc1c(N2CCCC2)nc(N)c2c(N)nc(N3CCCC3)cc12,-172.6*
O=C(Nc1ccc2[nH]ccc2c1)c1cccs1,-105.2*
CCc1cc(C=NC2CCCCC2)c(O)s1,-174.5*
c1ccc2oc(NC3=NCN(CC4CCCO4)CN3)nc2c1 (stereo not drawn),-93.7*
CN(Cc1c(F)cccc1Cl)C(=O)CNC(=O)c1sc2ccccc2c1Cl,-66.4*
Cn1c(=NC(=O)c2ccccc2[N+](=O)[O-])sc2cccc(F)c21,-110.2*
COc1ccc(CN(C)CC(=O)Nc2ccccc2-c2ccccc2)c(OC)c1,46.2
Cc1cccc(NC(=O)c2ccc(OCC3CCCO3)cc2)c1C (stereo not drawn),-69.7*
Cc1ccc(C(=O)c2cc3ccccc3o2)cc1C,-67.8*
COc1ccc2cc(/C=N/NC(=O)c3ccc(CN(c4ccc(C)c(C)c4)S(C)(=O)=O)cc3)c(Cl)nc2c1,64.8
CCc1ccc(NC(=S)NCc2ccccc2)cc1,-89.9*
CC(=O)c1ccc(Nc2nc(=O)c3cccnc3s2)cc1,-124.2*
CCS(=O)(=O)c1nnnn1-c1ccccc1S(C)(=O)=O,-173.6*
S=C(Nc1ccc2nsnc2c1)NC1CCCCC1,-163.3*
COc1cc(OC)cc(C(=O)/C=C2\Sc3ccccc3N2C)c1,-154.3*
Cc1ccc(S(=O)(=O)N/N=c2\sc3ccccc3n2C)cc1,-115.2*
CC(C)COC(=O)/C(C#N)=C/c1cn(Cc2ccccc2)c2ccccc12,79.5
O=C(NC1CCCCC1)c1ccc(-c2cccc([N+](=O)[O-])c2)o1,-126.9*
SMILES,aSyn UTR act
COc1cccc(-c2nnc(SCc3ccc(C#N)cc3)n2Cc2ccco2)c1,42.7
COc1ccc(CCn2c(-c3ccccc3)nc3c(c(=O)c4ccccc4n3C)c2=O)cc1,-86.4*
COc1ccc(NC(=O)c2ccc3nccnc3c2)cc1,-102.2*
O=C(Nc1ccccc1)[C@@H]1[C@@H]2C(=O)N(c3ccc(F)cc3)C(=O)[C@@H]2[C@H]2C=CC=NN21,-67.9*
O=C(N/N=C/c1cc(Br)c(Br)o1)c1ccc2c(c1)OCCO2,-135.3*
COc1ccccc1NC(=S)NNC(=O)c1ccc(O)cc1,-105.9*
O=C1NC(c2ccc(Br)cc2)Nc2sc3c(c21)CCC3 (stereo not drawn),-96.2*
Oc1ccc(-c2nnc(SCC3CCCCC3)o2)cc1,-131.6*
Cc1cc2nc(-c3ccc(SCC(=O)N4CCc5ccccc54)nc3)[nH]c2cc1C,-220.3*
CCOC(=O)c1cc2c(s1)-c1ccccc1CC2,-97.5*
Cc1ccccc1CNC(=O)Nc1ccc(Cl)cc1,-110.2*
O=C(COc1ccc(Cl)cc1Cl)NC1CCSC1=O (stereo not drawn),-86.4*
CC(=O)COc1ccc2cc(-c3ccccc3)c(=O)oc2c1,-63.9*
O=Cc1ccc(OCc2ccc3c(c2)OCO3)cc1,-76.5*
O=c1cc(Cl)[nH]c(=O)n1CCNc1ncc(C(F)(F)F)cc1Cl,-106.2*
COc1ccc(/C=C/C(=O)c2ccc([N+](=O)[O-])o2)cc1OC,61.0
CCNC(=S)Nc1ccc2c(c1)oc1ccccc12,-164.6*
O=C(CSc1nnc(-c2ccc(OC(F)F)cc2)o1)N1CCOCC1,-67.0*
O=C(Cn1cnc2ccccc2c1=O)c1ccc(OC(F)F)cc1,-73.0*
CC(C)c1ccc(NC(=O)c2ccc(NS(C)(=O)=O)cc2)cc1,-75.8*
CCSc1nnc(NC(=O)C2CCCCC2)s1,-98.1*
Nc1ccc2oc3ccc(N)cc3c(=O)c2c1,-102.8*
O=C1C(c2cc(=O)c3ccccc3[nH]2)=C(O)c2ccccc21,-118.0*
Cc1c(Cl)cccc1NC(CC(=O)c1ccccc1)C(=O)O (stereo not drawn),-102.2*
Cc1ccc(O)c(NC(=O)CSc2ccc(Cl)cc2)c1,-177.1*
SMILES,aSyn UTR act
COc1cc(C(=S)N2CCCC2)ccc1OCc1ccc(C)cc1,-116.3*
S=C(Nc1ccc2c(c1)OCO2)Nc1ccccc1Cl,-84.9*
COc1ccc(/C=N/NC(=O)c2ccc[nH]2)cc1,-147.1*
COc1ccccc1N1CCN(c2nc(C)nc3c2oc2ccccc23)CC1,89.5
CC(=O)NC(=S)Nc1ccc2oc(-c3cc(F)c(F)cc3Cl)nc2c1,-111.2*
COc1ccccc1NC(=O)c1cnc2n(c1=O)CCS2,-133.1*
Cc1ccc(C(=O)c2cccc(N)c2)cc1C,82.0
Cc1cc(Br)ccc1-n1[nH]c(C)c(C=Nc2cccc3nsnc23)c1=O,-69.9*
O=[N+]([O-])c1cccnc1NCCNc1ncc(C(F)(F)F)cc1Cl,-178.3*
CC1CCN(C(=O)c2cc3ccccc3o2)CC1,-130.6*
